Measurements taken from PubChem BioAssay (Tox21).
Inconclusive results are not listed. The source made the active and inactive calls. Calls follow the shape of the dose curve; as a rule, active = well fitted curve in the direction sought with a large enough effect in the repeat runs; inconclusive = weak or mixed curves; inactive = no such curve, though single readings can be large; an effect the other way counts as inactive or inconclusive.

How the values were obtained:
[1] = Caspase-3/7 induction in CHO-K1 cells by small molecules, qHTS assay (AID 1346980); also: nearly all actives have a fitted effect of over 15% in size; also: potency is read from the fitted curve at half-maximal effect
Outline: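 Wild-type cells were seeded at 1,500 per well and settled 5 hr at 37 C, 5% CO2, then exposed to DMSO-dissolved compounds for 17 hr. Caspase-Glo 3/7 reagent was added, and luminescence was read after 30min at room temperature.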

[2] = Caspase-3/7 induction in HepG2 cells by small molecules, qHTS cell viability counter screen (AID 1346981); also: nearly all actives have a fitted effect of over 30% in size; also: potency is read from the fitted curve at half-maximal effect
Outline: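 The parent HepG2 line is plated at 2,000 cells per well and rested 5 hr before compound pinning from DMSO stocks. Following a 16-hr treatment at 37 C, a fluorogenic live-cell substrate (CellTiter-Fluor) reports viability after 1 hr.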

[3] = biological target: Nuclear receptor subfamily 1 group I member 2 (Homo sapiens) (UniProt O75469); experiment: Human pregnane X receptor (PXR) small molecule agonists, qHTS assay (AID 1346982); also: nearly all actives have a fitted effect of over 35% in size; also: potency is read from the fitted curve at half-maximal effect
Outline: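 After plating in 5% charcoal-stripped FBS and a 5 hr rest, PXR-Luc HepG2 cells received compounds in DMSO. Following 24 hr at 37 C, ONE-Glo was added and light output read.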

[4] = biological target: Cytochrome P450 2D6 (Homo sapiens) (UniProt P10635); experiment: Cytochrome P450 Family 2 Subfamily D Member 6 (CYP2D6) small molecule antagonists: luciferase reporter qHTS assay (AID 1671196); also: nearly all actives have a fitted effect of over 50% in size; also: potency is read from the fitted curve at half-maximal effect
Outline: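 Quantitative HTS of Tox21 chemicals against CYP2D6 using a luminescent proluciferin substrate. After NADPH addition, 1 h room-temperature reaction; luminescence recorded 20 min post detection reagent.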

[5] = biological target: Cytochrome P450 2C9 (Homo sapiens) (UniProt P11712); experiment: Cytochrome P450 Family 2 Subfamily C Member 9 (CYP2C9) small molecule antagonists: luciferase reporter qHTS assay (AID 1671198); also: nearly all actives have a fitted effect of over 50% in size; also: potency is read from the fitted curve at half-maximal effect
Outline: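 CYP2C9 activity was measured with a P450-Glo proluciferin substrate. Enzyme–substrate mix was held with compound for 10 min at room temperature, then NADPH regeneration solution was added for 1 h at 37C. Luciferin product was read as luminescence.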

[6] = biological target: Cytochrome P450 1A2 (Homo sapiens) (UniProt P05177); experiment: Cytochrome P450 Family 1 Subfamily A Member 2 (CYP1A2) small molecule antagonists: luciferase reporter qHTS assay (AID 1671199); also: nearly all actives have a fitted effect of over 50% in size; also: potency is read from the fitted curve at half-maximal effect
Outline: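 Quantitative high-throughput format using the P450-Glo CYP1A2 system. Reaction initiated by NADPH regeneration solution, 1 h at room temperature, then stopped with detection reagent; luminescence measured 20 min later.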

[7] = biological target: Voltage-gated inwardly rectifying potassium channel KCNH2 (Homo sapiens) (UniProt Q12809); experiment: Human Ether-a-go-go-Related Gene (hERG) channel small molecule antagonists: fluorescence cell-based qHTS assay (AID 1671200); also: nearly all actives have a fitted effect of over 50% in size; also: potency is read from the fitted curve at half-maximal effect
Outline: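 Channel function was assessed by thallium flux. Cells seeded the previous day and kept at 37 C took up FluxOR II dye over 1 h in the dark at room temperature, then sat another 10 min before stimulation.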

[8] = biological target: Cytochrome P450 3A4 (Homo sapiens) (UniProt P08684); experiment: Cytochrome P450 Family 3 Subfamily A Member 4 (CYP3A4) small molecule antagonists: luciferase reporter qHTS assay (AID 1671201); also: nearly all actives have a fitted effect of over 50% in size; also: potency is read from the fitted curve at half-maximal effect
Outline: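 Compounds in DMSO were pin-transferred onto CYP3A4 enzyme-substrate mix and held 10 min at room temperature. NADPH regenerating solution started the reaction for 1 h; luciferin detection reagent stopped it, and luminescence was read after 20 min.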

[9] = biological target: Cytochrome P450 2C19 (Homo sapiens) (UniProt P33261); experiment: Cytochrome P450 Family 2 Subfamily C Member 19 (CYP2C19) small molecule antagonists: luciferase reporter qHTS assay (AID 1671197); also: nearly all actives have a fitted effect of over 65% in size; also: potency is read from the fitted curve at half-maximal effect
Outline: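 CYP2C19 P450-Glo, 1536-well qHTS. Cpd + enzyme/proluciferin substrate 10 min RT; + NADPH regen, 37C 1 h; stop with luciferin detection reagent, 20 min RT, luminescence (RLU). Pos ctrl ketoconazole.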

[10] = biological target: Nuclear receptor subfamily 1 group I member 2 (Rattus norvegicus) (UniProt Q9R1A7); experiment: Rat pregnane X receptor (rPXR) activation by small molecules, qHTS assay (AID 1346983); settings: rPXR luciferase reporter cells, One-Glo luminescence, 24 h; max activation: hits give high values; also: nearly all actives have a fitted effect of over 20% in size
Outline: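 Cell-based rPXR luciferase reporter assay, 2,000 cells per well, rested 5hr at 37 C before compound addition in DMSO, then 24 hr at 37 C. One-Glo reagent was added and luminescence read after 30 min at room temperature.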
% is scaled to controls: 0 for no effect and ±100 for the full control effect.

Cytochrome P450 3A4 (Homo sapiens), sequence (P08684 whole entry, looked up): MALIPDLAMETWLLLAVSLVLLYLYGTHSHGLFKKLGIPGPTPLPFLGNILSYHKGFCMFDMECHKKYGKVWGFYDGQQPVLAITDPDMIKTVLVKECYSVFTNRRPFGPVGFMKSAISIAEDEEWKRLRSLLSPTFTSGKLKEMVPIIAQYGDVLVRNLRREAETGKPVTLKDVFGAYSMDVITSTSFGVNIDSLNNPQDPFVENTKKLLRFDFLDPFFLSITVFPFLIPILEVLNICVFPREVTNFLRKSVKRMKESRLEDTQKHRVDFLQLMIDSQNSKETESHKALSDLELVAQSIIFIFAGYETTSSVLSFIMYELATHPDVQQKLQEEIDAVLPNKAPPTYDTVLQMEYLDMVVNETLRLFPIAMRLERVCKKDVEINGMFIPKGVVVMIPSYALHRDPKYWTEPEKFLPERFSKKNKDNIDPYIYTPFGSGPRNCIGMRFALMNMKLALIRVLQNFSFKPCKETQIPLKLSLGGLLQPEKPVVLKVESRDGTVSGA
Voltage-gated inwardly rectifying potassium channel KCNH2 (Homo sapiens), sequence (Q12809 whole entry, looked up): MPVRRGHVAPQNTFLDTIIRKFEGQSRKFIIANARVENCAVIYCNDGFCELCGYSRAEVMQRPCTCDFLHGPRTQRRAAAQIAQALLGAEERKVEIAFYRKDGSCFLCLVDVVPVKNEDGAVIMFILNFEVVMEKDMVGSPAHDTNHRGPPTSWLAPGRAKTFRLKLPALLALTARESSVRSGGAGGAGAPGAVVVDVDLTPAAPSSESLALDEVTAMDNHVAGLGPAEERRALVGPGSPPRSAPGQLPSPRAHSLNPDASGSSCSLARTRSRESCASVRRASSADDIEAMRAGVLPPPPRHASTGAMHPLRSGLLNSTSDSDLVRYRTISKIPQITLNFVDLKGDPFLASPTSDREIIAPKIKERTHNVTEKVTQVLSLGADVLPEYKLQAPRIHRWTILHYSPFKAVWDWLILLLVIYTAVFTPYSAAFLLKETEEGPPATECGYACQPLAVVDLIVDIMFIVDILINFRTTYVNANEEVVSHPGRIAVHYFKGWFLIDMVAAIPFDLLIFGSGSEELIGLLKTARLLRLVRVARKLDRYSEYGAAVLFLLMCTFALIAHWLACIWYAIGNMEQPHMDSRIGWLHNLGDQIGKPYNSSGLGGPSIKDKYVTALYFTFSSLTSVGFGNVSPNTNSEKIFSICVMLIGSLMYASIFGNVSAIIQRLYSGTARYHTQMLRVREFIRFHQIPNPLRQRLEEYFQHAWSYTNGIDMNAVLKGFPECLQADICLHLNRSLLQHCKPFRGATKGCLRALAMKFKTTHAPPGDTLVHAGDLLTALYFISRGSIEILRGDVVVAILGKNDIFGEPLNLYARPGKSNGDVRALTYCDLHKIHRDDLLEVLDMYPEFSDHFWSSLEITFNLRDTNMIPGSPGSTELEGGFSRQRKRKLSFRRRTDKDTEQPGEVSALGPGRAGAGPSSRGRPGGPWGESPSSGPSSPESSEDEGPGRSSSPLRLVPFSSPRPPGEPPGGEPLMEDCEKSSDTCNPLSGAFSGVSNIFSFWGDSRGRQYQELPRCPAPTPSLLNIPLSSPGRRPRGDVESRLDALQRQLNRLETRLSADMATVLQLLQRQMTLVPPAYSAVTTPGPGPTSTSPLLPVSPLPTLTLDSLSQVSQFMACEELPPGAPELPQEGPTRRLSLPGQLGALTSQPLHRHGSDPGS
Cytochrome P450 2C9 (Homo sapiens), sequence (P11712 whole entry, looked up): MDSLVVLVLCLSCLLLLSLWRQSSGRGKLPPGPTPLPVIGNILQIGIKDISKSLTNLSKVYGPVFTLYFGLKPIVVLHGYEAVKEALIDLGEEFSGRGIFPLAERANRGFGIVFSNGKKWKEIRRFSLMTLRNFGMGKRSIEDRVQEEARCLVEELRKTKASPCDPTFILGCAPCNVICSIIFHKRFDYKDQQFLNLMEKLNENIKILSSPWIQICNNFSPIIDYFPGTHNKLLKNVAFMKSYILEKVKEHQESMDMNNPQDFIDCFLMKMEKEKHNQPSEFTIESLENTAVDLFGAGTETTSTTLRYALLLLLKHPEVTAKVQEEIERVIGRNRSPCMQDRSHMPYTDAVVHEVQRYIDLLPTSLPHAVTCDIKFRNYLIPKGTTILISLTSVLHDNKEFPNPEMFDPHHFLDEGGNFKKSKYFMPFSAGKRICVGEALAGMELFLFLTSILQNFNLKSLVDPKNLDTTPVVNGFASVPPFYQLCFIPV
Cytochrome P450 1A2 (Homo sapiens), sequence (P05177 whole entry, looked up): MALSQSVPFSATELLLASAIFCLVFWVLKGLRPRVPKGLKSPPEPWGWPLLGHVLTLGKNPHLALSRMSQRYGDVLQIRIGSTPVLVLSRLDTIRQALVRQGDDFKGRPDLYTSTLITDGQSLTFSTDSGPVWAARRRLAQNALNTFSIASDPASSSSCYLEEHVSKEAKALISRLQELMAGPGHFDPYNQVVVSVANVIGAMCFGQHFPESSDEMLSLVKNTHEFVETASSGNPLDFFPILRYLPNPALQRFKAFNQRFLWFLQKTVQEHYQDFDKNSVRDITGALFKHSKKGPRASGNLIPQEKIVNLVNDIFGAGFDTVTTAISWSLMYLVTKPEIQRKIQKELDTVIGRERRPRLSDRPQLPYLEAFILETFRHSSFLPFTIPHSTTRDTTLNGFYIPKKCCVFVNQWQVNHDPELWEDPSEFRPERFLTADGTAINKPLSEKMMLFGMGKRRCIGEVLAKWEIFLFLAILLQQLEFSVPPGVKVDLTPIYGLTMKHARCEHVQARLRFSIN
Cytochrome P450 2C19 (Homo sapiens), sequence (P33261 whole entry, looked up): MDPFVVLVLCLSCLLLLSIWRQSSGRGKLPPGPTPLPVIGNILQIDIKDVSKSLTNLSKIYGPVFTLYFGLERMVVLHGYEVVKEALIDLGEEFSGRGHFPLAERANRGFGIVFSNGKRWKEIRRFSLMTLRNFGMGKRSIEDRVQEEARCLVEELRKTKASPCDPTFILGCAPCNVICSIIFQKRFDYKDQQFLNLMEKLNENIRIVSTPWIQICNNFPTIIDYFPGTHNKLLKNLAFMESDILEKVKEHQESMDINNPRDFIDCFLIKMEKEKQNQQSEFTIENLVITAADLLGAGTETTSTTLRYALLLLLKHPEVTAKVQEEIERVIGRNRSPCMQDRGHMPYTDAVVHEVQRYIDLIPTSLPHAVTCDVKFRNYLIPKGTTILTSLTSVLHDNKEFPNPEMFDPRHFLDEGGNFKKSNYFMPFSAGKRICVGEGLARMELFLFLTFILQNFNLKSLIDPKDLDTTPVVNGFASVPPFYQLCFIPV
Cytochrome P450 2D6 (Homo sapiens), sequence (P10635 whole entry, looked up): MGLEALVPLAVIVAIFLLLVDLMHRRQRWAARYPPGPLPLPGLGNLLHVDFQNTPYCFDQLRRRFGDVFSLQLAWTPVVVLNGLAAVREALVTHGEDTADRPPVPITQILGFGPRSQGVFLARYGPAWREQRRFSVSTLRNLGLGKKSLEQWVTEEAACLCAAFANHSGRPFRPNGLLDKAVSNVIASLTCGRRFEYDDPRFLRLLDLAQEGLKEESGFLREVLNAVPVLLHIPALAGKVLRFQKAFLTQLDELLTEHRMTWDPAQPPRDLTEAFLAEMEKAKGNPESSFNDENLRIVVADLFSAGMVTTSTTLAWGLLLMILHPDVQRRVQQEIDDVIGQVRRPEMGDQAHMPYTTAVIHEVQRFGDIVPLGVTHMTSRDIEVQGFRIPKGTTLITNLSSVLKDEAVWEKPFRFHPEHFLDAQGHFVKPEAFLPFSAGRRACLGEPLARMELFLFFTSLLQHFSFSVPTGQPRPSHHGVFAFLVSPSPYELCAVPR
Nuclear receptor subfamily 1 group I member 2 (Homo sapiens), sequence (O75469 whole entry, looked up): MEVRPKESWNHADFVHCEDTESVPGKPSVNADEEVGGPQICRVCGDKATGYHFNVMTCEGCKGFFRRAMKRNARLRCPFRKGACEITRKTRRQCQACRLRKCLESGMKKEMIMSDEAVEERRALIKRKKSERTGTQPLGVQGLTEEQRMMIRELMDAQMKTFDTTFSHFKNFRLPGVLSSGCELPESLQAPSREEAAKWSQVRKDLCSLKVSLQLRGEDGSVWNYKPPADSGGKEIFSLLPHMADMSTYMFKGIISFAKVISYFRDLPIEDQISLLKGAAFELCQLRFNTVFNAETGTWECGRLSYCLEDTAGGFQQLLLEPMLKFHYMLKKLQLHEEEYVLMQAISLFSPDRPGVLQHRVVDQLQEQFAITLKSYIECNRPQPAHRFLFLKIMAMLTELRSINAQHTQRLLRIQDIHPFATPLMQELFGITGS
Nuclear receptor subfamily 1 group I member 2 (Rattus norvegicus), sequence (Q9R1A7 whole entry, looked up): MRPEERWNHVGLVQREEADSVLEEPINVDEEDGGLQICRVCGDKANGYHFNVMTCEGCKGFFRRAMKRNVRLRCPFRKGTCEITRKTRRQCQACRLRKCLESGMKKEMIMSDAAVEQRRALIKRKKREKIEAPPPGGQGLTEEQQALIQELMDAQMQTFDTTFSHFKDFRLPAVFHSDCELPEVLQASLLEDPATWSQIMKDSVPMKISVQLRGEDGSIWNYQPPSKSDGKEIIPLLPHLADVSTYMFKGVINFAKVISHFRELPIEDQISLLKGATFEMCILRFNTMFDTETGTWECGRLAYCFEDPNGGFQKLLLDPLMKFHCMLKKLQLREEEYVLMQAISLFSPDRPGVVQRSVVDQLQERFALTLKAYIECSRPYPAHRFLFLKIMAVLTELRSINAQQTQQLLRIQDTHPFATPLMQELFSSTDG

C/C(=C\c1ccc(C(=O)O)cc1)c1ccc2c(c1)C(C)(C)CCC2(C)C
inactive: Potency [1] | Potency [2] | Potency [3] | Potency [4] | Potency [5] | Potency [6] | Potency [7] | Potency [8]

Oc1ccc2c(c1)CCC2
inactive: Potency [1] | Potency [2] | Potency [3] | Potency [4] | Potency [5] | Potency [7] | Potency [8]

CCCCCCCCc1ccc(Nc2ccc(CCCCCCCC)cc2)cc1
inactive: Potency [1] | Potency [2] | Potency [3] | Potency [4] | Potency [7] | Potency [8]

O=C1c2ccccc2C(=O)c2c(Cl)cccc21
active: Potency [3] 10.2 µM | Potency [9] 18.8 µM | Potency [6] 0.0473 µM
inactive: Potency [1] | Potency [2] | Potency [7] | Potency [8]

S=C1NC=NC2N=CNC12 (stereo not drawn)
active: Potency [3] 21.7 µM | Potency [9] 25.2 µM | Potency [5] 39.9 µM | Potency [6] 71 µM
inactive: Potency [1] | Potency [2] | Potency [7] | Potency [8]

CCN(CC)c1ccc2c(c1)Oc1cc(N(CC)CC)ccc1C21OC(=O)c2ccccc21
inactive: Potency [1] | Potency [7]
active: Potency [2] 5.31 µM | Potency [3] 26.6 µM | Potency [9] 38.9 µM | Potency [5] 15.5 µM | Potency [8] 11 µM

CC(C)(C)c1ccc(OC2CCCCC2O)cc1 (stereo not drawn)
inactive: Potency [1] | Potency [2] | Potency [7]
active: Potency [3] 27.3 µM | Potency [5] 35.6 µM | Potency [6] 35.6 µM

CC(C)C(=O)C(C)C
inactive: Potency [1] | Potency [2] | Potency [3] | Potency [9] | Potency [5] | Potency [6] | Potency [7] | Potency [8]

CN1CC[C@H](c2c(O)cc(O)c3c(=O)cc(-c4ccccc4Cl)oc23)[C@H](O)C1
inactive: Potency [9] | Potency [6] | Potency [8]
active: Potency [1] 0.266 µM | Potency [2] 0.335 µM | Potency [3] 0.106 µM

CN1CCN(C)CC1
inactive: Potency [1] | Potency [2] | Potency [3] | Potency [4] | Potency [5] | Potency [6] | Potency [7] | Potency [8]

Cc1ccc(N=Nc2c(O)ccc3ccccc23)c(C)c1
active: Potency [2] 8.41 µM | Potency [3] 0.944 µM | Potency [9] 12.3 µM | Potency [6] 3.47 µM
inactive: Potency [1] | Potency [8]

Oc1ccc(C2(c3ccc(O)c(C4CCCCC4)c3)CCCCC2)cc1C1CCCCC1
inactive: Potency [6] | Potency [7]
active: Potency [1] 13.7 µM | Potency [2] 30.6 µM | Potency [3] 8.63 µM | Potency [5] 2.52 µM | Potency [8] 14.2 µM

O=C1OC2(c3ccccc31)c1ccc(O)c(Br)c1Oc1c2ccc(O)c1Br
inactive: Potency [1] | Potency [3] | Potency [6] | Potency [8]
active: Potency [2] 27.3 µM | Potency [9] 89.4 µM | Potency [5] 63.3 µM | Potency [7] 34.7 µM

Cc1ccc2n[nH]nc2c1
inactive: Potency [1] | Potency [2] | Potency [3] | Potency [4] | Potency [5] | Potency [7] | Potency [8]

CC(=O)CC(N)=O
inactive: Potency [1] | Potency [2] | Potency [3] | Potency [9] | Potency [5] | Potency [6] | Potency [8]

CSc1nnc(C(C)(C)C)c(=O)[nH]1
active: Potency [5] 35.6 µM
inactive: Potency [1] | Potency [2] | Potency [3] | Potency [9] | Potency [6] | Potency [7] | Potency [8]

CCN(CCC#N)c1ccc(N=Nc2ccc([N+](=O)[O-])cc2)cc1
inactive: Potency [1] | Potency [2] | Potency [4] | Potency [5] | Potency [6] | Potency [8]
active: Potency [3] 6.11 µM

CCc1cccc(C)c1N(C(=O)CS(=O)(=O)O)C(C)COC (stereo not drawn)
inactive: Potency [1] | Potency [2] | Potency [3] | Potency [4] | Potency [6] | Potency [7]

Cc1cc(Br)ccc1NC(=O)CCl
inactive: Potency [1] | Potency [7] | Potency [8]
active: Potency [2] 61.1 µM | Potency [3] 3.44 µM | Potency [9] 79.6 µM | Potency [5] 39.9 µM | Potency [6] 11.2 µM

Cc1cc(C)c(O)c(C(C)(C)C)c1
inactive: Potency [1] | Potency [2] | Potency [3] | Potency [4] | Potency [7] | Potency [8]
active: Potency [6] 31.7 µM

CC1(C)[C@H]2CC[C@]1(C)C(=O)C2
inactive: Potency [1] | Potency [3] | Potency [9] | Potency [5] | Potency [6] | Potency [7] | Potency [8]

Oc1ccc(Cl)cc1C1CCCC1
inactive: Potency [1] | Potency [8]
active: Potency [3] 68.6 µM | Potency [9] 8.94 µM | Potency [5] 28.3 µM | Potency [6] 22.4 µM

CC/C=C(\C)C=O
inactive: Potency [1] | Potency [3] | Potency [4] | Potency [9] | Potency [5] | Potency [8]
active: Potency [6] 39.9 µM

ClC(c1ccccc1)(c1ccccc1)c1ccccc1
inactive: Potency [1] | Potency [2] | Potency [6] | Potency [7] | Potency [8]
active: Potency [3] 9.69 µM | Potency [5] 1.59 µM

CN(C)CCOc1ccc(/C(=C(/CCCl)c2ccccc2)c2ccccc2)cc1
inactive: max activation [10] -3.02%
active: Potency [1] 51 µM | Potency [2] 57.2 µM | Potency [4] 52.8 µM
